TDP1 cell CPT: growth inhibition of DT40 Tdp1-/-;hTDP1 cells with camptothecin (screen for TDP1 inhibitors) | chicken DT40 Tdp1-/-;hTDP1 cells + 20 nM CPT, ATP luminescence, 48 h | Potency, µM (doses to about 46.2 µM), without a hit: at the top dose activity change, negative = growth inhibition, usual class: inhibitors | hit rate 12% among 420,000 | AID 686979; also: potency is read from the fitted curve at half-maximal effect; % is scaled to controls: 0 for no effect and ±100 for the full control effect; nearly all actives have a fitted effect of over 55% in size
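Cell growth measured by CellTiter-Glo luminescence after a minimum 48 h, 37 C compound exposure with 20 nM CPT in Tdp1-knockout DT40 cells stably expressing hTDP1, seeded 400/well; qHTS titration format.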
IL1B secr inh: inflammasome signaling inhibition, IL-1 beta readout; THP-1 LPS/ATP IL-1B secretion, AlphaLISA, 16 h; stronger effect = lower value; activity change, % at 57.5 µM; hit rate 4.7% among 360,000; in the data active = activity change below about -50%; inconclusive = mostly about -30% to -49%; also: % is scaled to controls: 0 for no effect and ±100 for the full control effect
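THP-1 cells pretreated 1 hr with compounds (up to 57.5 uM final), then stimulated with LPS (250 ng/mL final) plus ATP (1.25 mM final); secreted IL-1B measured by AlphaLISA after 16 hr, decreased signal indicating inhibition.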
TDP1 block: TDP1 (human) enzyme inhibition; AID 485290; Potency, µM (highest dose often 130 µM), for the others: at the top dose activity change, negative = inhibition, most hits filed as inhibitors; hit rate 0.28% among 350,000; recombinant TDP1, AlphaScreen DNA substrate cleavage; also: potency is read from the fitted curve at half-maximal effect; % is scaled to controls: 0 for no effect and ±100 for the full control effect; nearly all actives have a fitted effect of over 40% in size
Target sequence (Q9NUW8 whole entry, looked up): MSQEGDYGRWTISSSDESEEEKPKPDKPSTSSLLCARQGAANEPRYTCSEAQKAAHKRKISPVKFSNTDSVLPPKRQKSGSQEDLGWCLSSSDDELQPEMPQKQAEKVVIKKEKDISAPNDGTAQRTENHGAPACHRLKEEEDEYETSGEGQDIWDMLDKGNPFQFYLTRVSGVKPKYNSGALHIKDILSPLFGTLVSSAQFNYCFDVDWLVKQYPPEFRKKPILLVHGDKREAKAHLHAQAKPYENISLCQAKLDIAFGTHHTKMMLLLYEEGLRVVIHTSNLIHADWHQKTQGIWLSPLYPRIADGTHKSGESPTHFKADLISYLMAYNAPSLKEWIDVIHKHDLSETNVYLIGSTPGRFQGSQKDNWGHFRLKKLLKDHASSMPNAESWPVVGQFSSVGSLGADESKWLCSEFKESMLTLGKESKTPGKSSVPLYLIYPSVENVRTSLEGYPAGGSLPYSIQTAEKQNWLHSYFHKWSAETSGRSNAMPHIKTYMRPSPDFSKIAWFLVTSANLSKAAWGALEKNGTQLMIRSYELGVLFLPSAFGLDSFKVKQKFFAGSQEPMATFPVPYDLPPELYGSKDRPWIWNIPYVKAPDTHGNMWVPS
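Here, a 5' biotin and 3' phosphotyrosine-FITC DNA oligonucleotide reports Tdp1 activity: intact substrate bridges AlphaScreen beads, while cleavage leaves a 3' phosphate and drops signal. All incubations at room temperature.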
TDP1 cell noCPT: qHTS for Inhibitors of human tyrosyl-DNA phosphodiesterase 1 (TDP1): qHTS in cells in absence of CPT. DT40 Tdp1-/- hTDP1 cells, no CPT, ATP luminescence, 48 h. Potency, µM (doses to about 46.2 µM), for the others: at the highest dose activity change, negative = growth inhibition, hits mostly inhibitors. hit rate 15% among 420,000; also: potency is read from the fitted curve at half-maximal effect; % is scaled to controls: 0 for no effect and ±100 for the full control effect; nearly all actives have a fitted effect of over 55% in size
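DT40 Tdp1-/-;hTDP1 cells, no CPT (DMSO vehicle only), 400 cells/well; compounds pin-transferred; ≥48 hr, 37 °C; CellTiter-Glo 30 min RT dark, luminescence read.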
TGFb inhibitor: blocks TGF-b signaling; HepG2 CAGA-GFP TGF-b/SMAD3 reporter, GFP fluorescence, 18 h; TGF-beta stimulated, 500 pg/mL final; Potency, µM (titrated, usually from 46.1 µM), for inactives: top-dose activity, negative = inhibition, hits mostly inhibitors; hit rate 1.2% among 410,000; AID 588855; also: potency is read from the fitted curve at half-maximal effect; % is scaled to controls: 0 for no effect and ±100 for the full control effect; nearly all actives have a fitted effect of over 65% in size
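Read-out: total well GFP (ex488/em500-530) summed from mean per-cell fluorescence. Cells: HEPG2 CAGA-GFP, 1% FBS DMEM, 18 h at 37 degrees C with 500 pg/mL final TGF-beta. Unstimulated wells served as the full-inhibition control; stimulated DMSO wells = 0%.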
HepG2 tox: HepG2 cytotoxicity, counter-screen for TGF-b inhibitors | HepG2 CAGA-GFP viability, ATP luminescence, 18 h | Potency, µM (highest dose often 46.1 µM), inactives show at the top dose activity change, negative = cytotoxicity, hits mostly cytotoxic | hit rate 0.76% among 410,000; also: potency is read from the fitted curve at half-maximal effect
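CellTiter-Glo luminescence gave cytotoxicity after 18 hours at 37 degrees C. The cells were HepG2 CAGA-GFP in 1% FBS DMEM, stimulated with 500 pg/mL TGF-beta after compound addition. %Activity was normalised to no-cell wells (complete cell-killing) and DMSO (no toxicity), and curves were fitted and classified.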
* marks the source's active call; other numbers are inactive results; ? = inconclusive; nt = no result shown; [ ] = dose if it differs, or a comment. Rows were chosen to be rich in hits. Some 19% of all compounds tested hit in one or more screens of this group. Unless noted, calls follow the shape of the dose curve; as a rule, active = well fitted curve in the direction sought with a large enough effect; inconclusive = small, poorly fitted or top-dose-only effect, or another doubt; inactive = no such curve, though single readings can be large; an effect the other way counts as inactive or inconclusive.

SMILES	TDP1 cell CPT	IL1B secr inh	TDP1 block	TDP1 cell noCPT	TGFb inhibitor	HepG2 tox
O=c1c(Cl)c(Cl)cnn1Cc1ccc(F)cc1	-112%	-99*	5%	13µM*	?	-95%
COc1ccc(CCNC(=O)c2cc3sccc3n2Cc2ccc(Cl)cc2)cc1OC	13µM*	nt	4%	15µM*	-1%	-15%
O=C(c1c(F)cccc1F)N1CCN(c2cccc(C(F)(F)F)c2)CC1	?	-29	-6%	?	0%	-8%
COc1ccc(Cn2c(=O)[nH]c3cc(C(=O)N4CCN(Cc5ccccc5)CC4)ccc3c2=O)cc1	16µM*	-8	10%	18µM*	-15%	-10%
CCOC(=O)C1=C(CNCc2ccc(C)cc2)NC(=O)NC1c1cc(C)ccc1C (centres undefined)	20µM*	7	8%	?	?	-19%
Cc1ccc(NC(=O)CN2C(=O)C(c3ccccc3)=NC2(C)C)cc1C	11%	nt	3%	-6%	nt	-9%
Cc1ccc(Cl)cc1N1CCN(C(=O)CCS(=O)(=O)c2ccc3c(c2)oc(=O)n3C)CC1	?	nt	-4%	16µM*	-21%	-4%
CCCNC(=O)c1cccc(Br)c1	4%	-2	4%	3%	12%	-7%
CC(C)Oc1cccc(C(=O)C2CCCN(Cc3ccc4nonc4c3)C2)c1 (centres undefined)	-15%	6	0%	-9%	1%	-3%
Cc1cccc(NC(=O)CN2C(=O)c3cccnc3Oc3ccc(Cl)cc32)c1C	-98%	nt	5%	21µM*	-23%	-4%
CCCCNC(=O)c1cc(C)nn1-c1ccccc1	1%	-7	-1%	-17%	-2%	20%
Cc1cccc(Nc2nc(-c3ccncc3)cs2)c1	?	-29	6%	?	-14%	-56%
CC(CNc1nc2ccc(Cl)cc2n2cnnc12)c1ccccc1 (centres undefined)	?	3	nt	?	0%	-5%
O=C(/C=C/c1ccccc1)NC(NC(=S)Nc1cccc2cccnc12)C(Cl)(Cl)Cl (centres undefined)	nt	nt	9%	nt	nt	nt
COc1cccc(OC)c1CN1CCC2(CCC(CNC(=O)c3ccccc3)O2)CC1 (centres undefined)	9%	nt	nt	-24%	nt	nt
O=C(C1CCN(Cc2ccccc2)CC1)N1CCN(C/C=C/c2ccccc2)CC1	?	?	-4%	23µM*	5%	-17%
COc1ccc([N+](=O)[O-])cc1CN1CCN(c2ncc(Cc3ccccc3)cn2)CC1	21µM*	-8	nt	18µM*	nt	nt
COc1cc(S(=O)(=O)Nc2ccc(C)cc2)ccc1N=Cc1c(C)c(C#N)c(=O)n(C)c1O	?	1	5%	13µM*	82%	-11%
COc1cc(/C=N/n2c(-c3ccccc3)n[nH]c2=S)cc(OC)c1OC	2%	51	nt	?	7%	-11%
CCOc1ccccc1N1CCN(C(=O)c2ccc(S(=O)(=O)Nc3ccccc3)cc2)CC1	18µM*	-8	2%	?	?	-28%
O=[N+]([O-])c1ccc(O)c(C(C#Cc2ccccc2)N2CCOCC2)c1 (centres undefined)	-17%	-14	nt	-16%	13µM*	-4%
CN(C)S(=O)(=O)c1ccc(C(=O)Nc2nc(-c3cccs3)cs2)cc1	21µM*	-3	1%	?	-18%	-12%
CNC(=S)N/N=C/c1cc(Br)c(OCc2ccncc2)c(OC)c1	?	-2	nt	?	-10%	-2%

Screening data (PubChem)
